12-hLO inh: inhibitors of human 12-lipoxygenase (ALOX12) | AID 1452 | 0.12% of 150,000 active | Potency, µM (doses to about 57.1 µM), without a hit: top-dose activity change, negative = inhibition, actives largely listed as inhibitors | P18054 | purified 12-hLO, xylenol orange hydroperoxide absorbance; also: nearly all actives have a fitted effect of over 55% in size
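Lipoxygenase turnover measured by absorbance at 573 and 405 nm after Fe-XO development. Human 12hLO 150 nM, arachidonate 40 uM, pH 7.0 Hepes buffer with detergent; 15 min compound preincubation, 30 min reaction.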
ALOX15B inhib: blocks human 15-lipoxygenase 2 activity; purified 15hLO-2, xylenol orange hydroperoxide absorbance; 0.56% of 110,000 active; Potency, µM (series often up to 57.1 µM), for the others: at the top dose activity change, negative = inhibition, actives largely listed as inhibitors; also: nearly all actives have a fitted effect of over 60% in size
Target sequence (O15296 whole entry, looked up): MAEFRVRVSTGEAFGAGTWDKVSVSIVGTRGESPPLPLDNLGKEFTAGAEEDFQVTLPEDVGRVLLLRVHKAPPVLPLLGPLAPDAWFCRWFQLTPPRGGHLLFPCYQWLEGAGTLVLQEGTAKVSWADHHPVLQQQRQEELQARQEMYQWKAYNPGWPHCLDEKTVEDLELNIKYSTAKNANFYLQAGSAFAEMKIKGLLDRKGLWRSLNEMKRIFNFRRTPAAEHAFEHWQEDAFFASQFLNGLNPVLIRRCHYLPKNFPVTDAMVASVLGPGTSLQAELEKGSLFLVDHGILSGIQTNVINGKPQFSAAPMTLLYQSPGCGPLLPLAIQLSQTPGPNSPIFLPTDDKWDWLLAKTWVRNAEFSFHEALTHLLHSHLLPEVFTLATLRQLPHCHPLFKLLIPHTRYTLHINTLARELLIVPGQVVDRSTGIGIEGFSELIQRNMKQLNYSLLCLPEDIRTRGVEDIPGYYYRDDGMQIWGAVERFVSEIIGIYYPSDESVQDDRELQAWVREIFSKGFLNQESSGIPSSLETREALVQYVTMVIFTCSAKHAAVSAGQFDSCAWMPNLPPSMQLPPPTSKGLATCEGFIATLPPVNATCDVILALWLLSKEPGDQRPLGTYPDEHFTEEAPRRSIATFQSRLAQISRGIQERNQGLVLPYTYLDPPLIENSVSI
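Read-out: hydroperoxide product oxidises ferrous iron, measured as xylenol orange complex via the 573-to-405 nm absorbance ratio after 30 min. Reaction: 50 nM enzyme, 15 min compound preincubation, 45 uM arachidonic acid, 90 min RT, Hepes pH 7.5 with Triton X-100.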
* = called active by the depositor; ? = inconclusive; / = not tested or not shown; [ ] = another dose, or the depositor's remark. This excerpt belongs to a sample that is enriched for hits. Calls follow the shape of the dose curve; as a rule, active = well fitted curve in the direction sought with a large enough effect; inconclusive = small, poorly fitted or top-dose-only effect, or another doubt; inactive = no such curve, though single readings can be large; an effect the other way counts as inactive or inconclusive. % is scaled to controls: 0 for no effect and ±100 for the full control effect; potency is read from the fitted curve at half-maximal effect.

SMILES | 12-hLO inh | ALOX15B inhib
CC1=C(O)C(=O)C=C2C1=CC=C1[C@]2(C)CC[C@@]2(C)C3C[C@](C)(C(=O)O)CC[C@@]3(C)CC[C@@]12C (stereo not given in full) | ? | 4µM*
CC[C@H](CO)NC(=O)[C@@H]1C=C2c3cccc4[nH]cc(c34)C[C@@H]2N(C)C1 | -4% | -2%
O=C(O)c1ccccc1-c1c2cc(Br)c(=O)cc-2oc2[c]([Hg])c(O)c(Br)cc12 | ? | 4µM*
CC[C@]1(OC(=O)CN)C(=O)OCc2c1cc1n(c2=O)Cc2cc3ccccc3nc2-1 | 1%[11.4 µM] | -10%[11.4 µM]
N#C/C(=C\c1ccc(O)c(O)c1)C(N)=S | 13µM* | 25µM*
CCN1C[C@]2(C)CC[C@@H](O)[C@]34[C@@H]5CC6[C@@H](OC)C[C@@](O)([C@H]5[C@@H]6O)[C@@H](C[C@@H]23)[C@H]14 | -3% | 4%
C[CH2][Hg][S]c1ccccc1C(=O)O | ? | 0.63µM*
O=C(c1cc2c(s1)CCCC2)N1CCC2(CC1)OCCO2 | 1% | 7.9µM*
O=C(O)c1cc[c]([Hg][Cl])cc1 | ? | 3.2µM*
O=C(O)c1cccc(Cl)c1 | -4% | -4%
CNc1ccccc1C(=O)O | 6% | 6%
C[C@@]12CC[C@H]3[C@@H](CC[C@@H]4C[C@H](O)CC[C@]43C)[C@H]1CC[C@H]2O | -4% | -5%
Cc1cc(C(=O)O)sc1C(N)C(=O)O (stereo not given) | 9% | 38%
CS(=O)c1ccc(-c2nc(-c3ccc(F)cc3)c(-c3ccncc3)[nH]2)cc1 (stereo not given) | -4% | 30%
O=C1C=Cc2ccccc2C1=O | -24% | /
CCN(CC)c1ncnc2c1ncn2[C@@H]1O[C@@H](COP(=O)(O)OP(=O)(O)C(Br)(Br)P(=O)(O)O)[C@H](O)[C@@H]1O | -5% | 19%
O=C(O)CN1CCN(CC(=O)O)CC(=O)[O][Hg][O]C(=O)C1 | 0.28µM* | 0.32µM*
CCC(C)N1C(=O)NC(=O)C2(Cc3c(ccc4ccccc34)N(C)C2)C1=O (stereo not given) | -18% | 5µM*
O=C1C=CC(=O)c2c(O)cccc21 | -24% | 3.2µM*
COC(=O)[C@]1(C)CC[C@@]2(C)CC[C@@]3(C)C4=CCc5c(cc(O)c(O)c5C)[C@]4(C)CC[C@@]3(C)C2C1 (stereo not given in full) | -1% | 1%
CC(=O)[O-].CC(=O)[O-].O.O.[Cd+2] | -11% | ?
Oc1ccc2c3c1O[C@@H]1c4[nH]c5c(c4C[C@@]4(O)[C@@H](C2)N(CC2CC2)CC[C@]314)C[C@]1(O)[C@@H]2Cc3ccc(O)c4c3[C@@]1(CCN2CC1CC1)[C@H]5O4 | -4% | 37%
COc1ccc2c(c1)CC1(CN2C)C(=O)NC(=O)N(CCc2ccccc2)C1=O (stereo not given) | -11% | -15%
Oc1cc2c(cc1O)[C@H]1c3ccccc3CN[C@@H]1CC2 | -11% | ?
CC(N)C(O)c1ccc(O)c(O)c1 (stereo not given) | -4% | -8%
SMILES | 12-hLO inh | ALOX15B inhib
O=C1NC(=O)[C@]2(Cc3ccccc3N3CCN(c4ccccc4)CC32)C(=O)N1Cc1ccccc1 (stereo not given in full) | -18% | 32µM*
C=CCN1CC[C@]23c4c5ccc(O)c4O[C@@H]2C(=O)CC[C@@]3(O)[C@H]1C5 | -5% | -6%
O=C(O)[C@H]1CCN1 | 6% | 5%
C[C@@H](Cc1ccc2c(c1)OC(C(=O)O)(C(=O)O)O2)NC[C@H](O)c1cccc(Cl)c1 | -7% | 4%
CC(=O)/C=C/c1ccccc1 | -3% | -17%
COCCCOc1ccnc(CS(=O)c2nc3ccccc3[nH]2)c1C (stereo not given) | -10%[0.00818 µM] | 13µM*
O=C1NC(=O)C2(Cc3ccccc3N3CCCC32)C(=O)N1Cc1ccccc1 (stereo not given) | -17% | -10%
N#CSCSC#N | -11% | -15%
CC(C)c1cccc(O)c(=O)c1 | ? | 13µM*
c1ccc2c(c1)Nc1ccccc1S2 | 14µM* | 5µM*
Oc1cc2c(cc1O)[C@H]1c3ccccc3CN[C@H]1CC2 | -10% | 6.3µM*
Cc1c(OCC(F)(F)F)ccnc1CS(=O)c1nc2ccccc2[nH]1 (stereo not given) | -11% | ?
O=C(c1csc2c1CCCCC2)N1CCC2(CC1)OCCO2 | -5% | 11%
S=C=Nc1cccc2ccccc12 | -7% | -25%
COc1cc2c(cc1OC)[C@@]13CCN4C=C5CCO[C@H]6CC(=O)N2[C@@H]1[C@@H]6[C@H]5C[C@H]43 | -2%[11.4 µM] | -3%[11.4 µM]
N[C@@H](Cc1cc(O)c(O)cc1O)C(=O)O | -18% | 33%
C[C@]1(C(=O)O)[C@@H]2CC[C@@H](O2)[C@@]1(C)C(=O)O | -5% | 11%
CC(=O)[O][Hg][c]1ccccc1 | ? | 0.32µM*
CCCCCCCCCCCCCC(=O)O[C@H]1[C@@H](C)[C@@]2(O)[C@@H](C=C(CO)C[C@]3(O)C(=O)C(C)=C[C@@H]23)C2C(C)(C)[C@]21OC(C)=O (stereo not given in full) | -5% | -20%
Clc1ccc(C(c2ccccc2Cl)C(Cl)(Cl)Cl)cc1 (stereo not given) | 0% | -1%
